PubChem BioAssay (Tox21)
Records with an inconclusive call do not appear. Activity calls are given as the source filed them. Unless noted, calls follow the shape of the dose curve; as a rule, active = well fitted curve in the direction sought with a large enough effect in the repeat runs; inconclusive = weak or mixed curves; inactive = no such curve, though single readings can be large; an effect the other way counts as inactive or inconclusive.

Experiments:
[1] = qHTS assay to identify small molecule agonists of the hypoxia (HIF-1) signaling pathway (AID 1224846; active = well fitted activation curve with a large enough effect in the signal ratio in the repeat runs, not every such curve was filed as active; the % refers to the signal ratio)
How it was run: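 Compounds added to ME-180 cells carrying hypoxia-response-element beta-lactamase reporter (0.5% dialyzed FBS, 5 h preplating), 17 h at 37C; agonist activity detected by CCF4-AM B/G FRET read-out.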

[2] = qHTS assay to identify small molecule agonists of H2AX - cell viability counter screen (AID 1224847; calls by dose curve; also: nearly all actives have a fitted effect of over 30% in size; also: potency is read from the fitted curve at half-maximal effect)
How it was run: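 CHO-K1 cells plated overnight at 37C, then exposed 3 h at 37C to compounds at 15 concentrations (0.76% DMSO final). Viability by CellTiter-Glo luminescence after 30 min at room temperature.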

[3] = qHTS assay to identify small molecule antagonists of the estrogen related receptor (ERR) signaling pathway from Tox21 library (AID 1224848); also: nearly all actives have a fitted effect of over 50% in size
How it was run: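 Quantitative high-throughput format: ERR reporter cells (2,000/well) pre-incubated 6 h, treated 18 h at 37 C with compounds in DMSO alongside positive and negative controls, then read by ONE-Glo luminescence.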

[4] = qHTS assay to identify small molecule agonists of the estrogen related receptor (ERR) signaling pathway from Tox21 library (AID 1224849; calls by dose curve; also: nearly all actives have a fitted effect of over 15% in size); conditions: ERR reporter cell line, ONE-Glo luciferase, 18 h; at 92.4 µM (top of the series) unless noted
How it was run: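 Luminescent agonist read-out (One-Glo, 30-minute room-temperature incubation) following 18-hour compound treatment at 37 C of the ERR cell line, which had been plated 6 hours before dosing.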

[5] = qHTS RealTime-Glo MT Cell Viability Assay in HepG2 cells - 24 hour (AID 1224867); also: nearly all actives have a fitted effect of over 50% in size; also: potency is read from the fitted curve at half-maximal effect
How it was run: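 HepG2 cells were seeded at 600 cells/well together with NanoLuc luciferase and a cell-permeant prosubstrate, preincubated 5 h at 37 C/5% CO2, then pin-dosed with compounds in DMSO. Nonlytic luminescence from viable cells was read at each time point.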

[6] = qHTS RealTime-Glo MT Cell Viability Assay in HEK293 cells - 32 hour (AID 1224868); also: nearly all actives have a fitted effect of over 50% in size; also: potency is read from the fitted curve at half-maximal effect
How it was run: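 HEK293 cells were seeded at 600 cells/well together with NanoLuc luciferase and cell-permeant prosubstrate, preincubated 5 h at 37 C/5% CO2, then given compound in DMSO by pintool. Luminescence from viable-cell prosubstrate reduction was read repeatedly over 40 h.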

[7] = A CellTox Green Cytotoxicity Assay to monitor cytotoxicity in HEK293 cells - 0 hour (AID 1224869); also: nearly all actives have a fitted effect of over 50% in size; also: potency is read from the fitted curve at half-maximal effect
How it was run: (§1)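 Fluorescence from a DNA-binding dye excluded by viable cells was measured repeatedly in the same HEK293 wells (600 cells/well) during continuous compound exposure at 37 C. Each assay gives one read point: 0, 8, 16, 24, 32 or 40 h.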

[8] = qHTS RealTime-Glo MT Cell Viability Assay in HepG2 cells - 40 hour (AID 1224870); also: nearly all actives have a fitted effect of over 50% in size; also: potency is read from the fitted curve at half-maximal effect
How it was run: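 HepG2 cells (600/well) mixed with RealTime-Glo MT reagent, settled 5 h at 37 C/5% CO2 before compound addition. Nonlytic NanoLuc luminescence from viable-cell prosubstrate reduction read repeatedly during 40 h treatment at 37 C.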

[9] = A CellTox Green Cytotoxicity Assay to monitor cytotoxicity in HEK293 cells - 40 hour (AID 1224871); also: nearly all actives have a fitted effect of over 45% in size; also: potency is read from the fitted curve at half-maximal effect
How it was run: as §1
% is scaled to controls: 0 for no effect and ±100 for the full control effect.

Cc1oc(=O)oc1COC(=O)[C@@H]1N2C(=O)[C@@H](NC(=O)[C@H](N)c3ccccc3)[C@H]2SC1(C)C
inactive: outcome [1] | Potency [2] | Potency [3] | activity change, positive = activation [4] 1.21% [at 42.5 µM] | Potency [5] | Potency [6] | Potency [7] | Potency [8] | Potency [9]

CCCCCCCCCCCCCCCC(=O)OCC
inactive: outcome [1] | Potency [2] | Potency [5] | Potency [6] | Potency [7] | Potency [8] | Potency [9]

C=C(C)c1ccccc1
inactive: Potency [2] | Potency [5] | Potency [6] | Potency [7] | Potency [8] | Potency [9]

O=C(O)/C=C/c1ccc(O)c(O)c1
inactive: Potency [2] | Potency [5] | Potency [6] | Potency [7] | Potency [8] | Potency [9]

c1ccc(CNc2ncnc3c2ncn3C2CCCCO2)cc1 (configuration not stated)
inactive: outcome [1] | Potency [2] | Potency [5] | Potency [7] | Potency [8] | Potency [9]

Oc1cccc2[nH]ccc12
inactive: outcome [1] | Potency [2] | Potency [5] | Potency [6] | Potency [7] | Potency [8] | Potency [9]

O=C(c1ccccc1)C1CCC1
active: Potency [7] 38.9 µM | Potency [9] 24.5 µM
inactive: outcome [1] | Potency [2] | Potency [5] | Potency [6] | Potency [8]

CC(C)(C)NCC(O)COc1cccc2c1C[C@H](O)[C@H](O)C2 (some centres not stated)
inactive: Potency [2] | Potency [5] | Potency [6] | Potency [7] | Potency [8] | Potency [9]

CC[C@H]1OC(=O)[C@H](C)[C@@H](O[C@H]2C[C@@](C)(OC)[C@@H](O)[C@H](C)O2)[C@H](C)[C@@H](O[C@@H]2O[C@H](C)C[C@H](N(C)C)[C@H]2O)[C@](C)(O)C[C@@H](C)C(=O)[C@H](C)[C@@H](O)[C@]1(C)O
inactive: Potency [2] | Potency [5] | Potency [6] | Potency [7] | Potency [8] | Potency [9]

O=c1[nH][nH]c(=O)c2cc([N+](=O)[O-])ccc12
inactive: outcome [1] | Potency [2] | Potency [5] | Potency [6] | Potency [7] | Potency [8] | Potency [9]

COc1cc(C(C)=O)ccc1OCCCN1CCC(c2noc3cc(F)ccc23)CC1
inactive: outcome [1] | Potency [2] | Potency [7] | Potency [8] | Potency [9]
active: Potency [6] 10.7 µM

C[C@@H]1[C@H](O)[C@@H](C)/C=C/C=C\C=C\C=C\C=C\C=C\C=C\[C@H](O[C@@H]2O[C@H](C)[C@@H](O)[C@H](N)[C@@H]2O)C[C@@H]2O[C@](O)(C[C@@H](O)C[C@@H](O)[C@H](O)CC[C@@H](O)C[C@@H](O)CC(=O)O[C@H]1C)C[C@H](O)[C@H]2C(=O)O (stereo in doubt)
inactive: Potency [2] | Potency [5] | Potency [6] | Potency [7] | Potency [8]

O=C(O)c1cccc(C[C@@H]2COc3ccc(OCc4nc5cc(F)ccc5s4)cc3[C@@H]2O)c1
inactive: outcome [1] | Potency [5] | Potency [6] | Potency [7] | Potency [8] | Potency [9]

CCC(CO)(CO)CO
inactive: outcome [1] | Potency [2] | Potency [5] | Potency [6] | Potency [7] | Potency [8] | Potency [9]

CC1CCC(C(C)CS)CC1S (configuration not stated)
active: Potency [9] 49 µM
inactive: Potency [2] | Potency [3] | activity change, positive = activation [4] 4.8% | Potency [5] | Potency [6] | Potency [7] | Potency [8]

CCN(CC)C(=O)/C(C#N)=C/c1cc(O)c(O)c([N+](=O)[O-])c1
inactive: Potency [2] | Potency [5] | Potency [7] | Potency [8] | Potency [9]

O=[N+]([O-])C1(Br)COCOC1
inactive: activity change, positive = activation [4] -12.2% | Potency [7]
active: Potency [2] 113 µM | Potency [5] 54.9 µM | Potency [6] 34.7 µM | Potency [8] 49 µM | Potency [9] 49 µM

O=C(CCS)OCC(COC(=O)CCS)(COC(=O)CCS)COC(=O)CCS
inactive: Potency [2] | Potency [5] | Potency [7] | Potency [8] | Potency [9]

Nc1cccc2c(N)cccc12
inactive: outcome [1] | Potency [2] | Potency [7] | Potency [9]

Cc1cccc(C)c1NC(=O)c1cc(S(N)(=O)=O)c(Cl)cc1O
inactive: outcome [1] | Potency [2] | Potency [5] | Potency [6] | Potency [7] | Potency [8] | Potency [9]

COc1cc(OC)c2ccc(=O)oc2c1
inactive: outcome [1] | Potency [2] | Potency [5] | Potency [6] | Potency [7] | Potency [8] | Potency [9]

Nc1ccc(S(=O)(=O)NCc2ccccc2)cc1
inactive: outcome [1] | Potency [2] | Potency [5] | Potency [6] | Potency [7] | Potency [8] | Potency [9]

CC12CC3CC(C)(C1)CC(N)(C3)C2
inactive: Potency [2] | Potency [3] | activity change, positive = activation [4] -0.576% [at 42.5 µM] | Potency [5] | Potency [6] | Potency [7] | Potency [8] | Potency [9]

CN(C)CC/C=C1\c2ccccc2Sc2ccc(Cl)cc21
inactive: activity change, positive = activation [4] -17.7% [at 42.5 µM] | Potency [7]
active: Potency [2] 49.2 µM | Potency [5] 23.9 µM | Potency [6] 23.9 µM | Potency [8] 23.9 µM | Potency [9] 23.9 µM

Nc1ccn([C@H]2CS[C@@H](CO)O2)c(=O)n1
inactive: outcome [1] | Potency [2] | Potency [5] | Potency [6] | Potency [7] | Potency [8] | Potency [9]

O=C1OC(=O)c2c(Br)c(Br)c(Br)c(Br)c21
inactive: outcome [1] | Potency [2] | Potency [5] | Potency [6] | Potency [7] | Potency [8] | Potency [9]

C=C(C)C(=O)OCCC(F)(F)C(F)(F)C(F)(F)C(F)(F)C(F)(F)C(F)(F)F
inactive: outcome [1] | Potency [2] | Potency [5] | Potency [6] | Potency [7] | Potency [8] | Potency [9]

CC(C)COC(=O)c1ccc(O)cc1
inactive: outcome [1] | Potency [2] | Potency [5] | Potency [7] | Potency [8]
